High-throughput results as filed in PubChem.
HCMV inh: inhibitors of human cytomegalovirus; hit rate 4.5% among 410,000; AID 1259415; activity change, negative = inhibition, % at 57.5 µM; HFF cells, HCMV-luciferase reporter, 72 h; hits give low values; in the data active means activity change below about -60%; inconclusive means no clear call, values can overlap the other calls; inactive means above about -39%; further: on the % scale 0 is the no-effect control and ±100 the full control effect
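Human foreskin fibroblasts infected with luciferase-reporter HCMV at MOI 1 PFU/cell, compounds at two doses. Luciferase measured 72 h post infection; normalized to buffer-only basal and Salinomycin (10uM) controls.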
SARS PLP yeast: SARS-CoV PLP inhibition in yeast | hit rate 0.19% among 330,000 | S. cerevisiae expressing SARS-CoV PLpro, growth rescue | Potency, µM (titrated, usually from 32.9 µM), inactives show top-dose activity, positive = growth rescue, most hits filed as activators; calls by dose curve; further: potency means the concentration at half of the fitted maximal effect; 0% is about no effect; nearly all actives have a fitted effect of over 55% in size
Pf growth 48h: inhibits P. falciparum growth in the first generation, 48 h; P. falciparum luciferase growth in erythrocytes, 48 h; Potency, µM (highest dose often 28.7 µM), inactives show at the top dose activity change, negative = inhibition, most hits filed as inhibitors; hit rate 5.9% among 310,000; further: potency means the concentration at half of the fitted maximal effect; on the % scale 0 is the no-effect control and ±100 the full control effect
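Parasite viability was followed by luminescence of a genomically integrated firefly luciferase. Cultures held 0.1% parasitemia at 2% hematocrit (final), incubated under 5% CO2 at 37 C.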
HCV inhibitor: blocks hepatitis C virus | Huh7.5.1 HCVcc-Cre infection, luciferase reporter, 44 h | Potency, µM (titrated, usually from 41.8 µM), for the others: at the highest dose activity change, negative = inhibition, most hits filed as inhibitors | hit rate 3.4% among 340,000 | AID 651820; further: potency means the concentration at half of the fitted maximal effect; on the % scale 0 is the no-effect control and ±100 the full control effect
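Infectious HCV cell culture screen: compound-treated cells (1,000/well, pre-plated 4 h) are infected with HCVcc-Cre at roughly 0.5 moi and grown 44 h. Infection is quantified by luciferase signal after 15 min substrate incubation at room temperature.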
Pf growth 96h: P. falciparum growth inhibition at 96 hour, primary screen for plastid delayed-death inhibitors. AID 504834. P. falciparum luciferase reporter growth, 96 h. Potency, µM (top dose mostly 28.7 µM), for inactives: at the highest dose activity change, negative = inhibition, actives largely listed as inhibitors. hit rate 6.9% among 320,000; further: potency means the concentration at half of the fitted maximal effect; on the % scale 0 is the no-effect control and ±100 the full control effect
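Two-generation exposure (96 h) targets delayed-death phenotype. Reporter parasites carrying integrated firefly luciferase, in red cells at 2% hematocrit and 0.05% parasitemia final, kept at 37 C, 5% CO2; luminescence loss indicates inhibition.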
Sm TGR block: blocks Schistosoma mansoni thioredoxin glutathione reductase; Q962Y6; purified TGR, DTNB reduction, TNB absorbance 405 nm; Potency, µM (doses to about 114 µM), for the others: at the highest dose activity change, negative = inhibition, actives largely listed as inhibitors; hit rate 3% among 360,000; further: potency means the concentration at half of the fitted maximal effect; on the % scale 0 is the no-effect control and ±100 the full control effect; nearly all actives have a fitted effect of over 60% in size
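First, TGR (20 nM dispensed) and NADPH were mixed with compound. Second, a 15 min room-temperature incubation followed. Third, further NADPH and then DTNB were added to start the reaction. Finally, TNB absorbance was monitored kinetically.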
Numbers without * were called inactive; ? = inconclusive; nt = no result shown; [ ] = another dose, or the depositor's remark. Hits are enriched below; roughly 15% of the tested compounds scored in any of these assays. Unless noted, the call rests on the fitted dose curve; in most records, active means well fitted curve in the direction sought with a large enough effect; inconclusive means small, poorly fitted or top-dose-only effect, or another doubt; inactive means no such curve, though single readings can be large; an effect the other way counts as inactive or inconclusive.

SMILES	HCMV inh	SARS PLP yeast	Pf growth 48h	HCV inhibitor	Pf growth 96h	Sm TGR block
C1=C(CCNC2=NCCCCC2)CCCC1	32	17%	-21%	15%	-28%	0%
C=C[C@H](CC(C)C)N(Cc1ccccc1)S(=O)(=O)N(Cc1ccc(OC)cc1)[C@H](C=C)CC(C)C	-9	3%	5.2µM*	-5%[8.37 µM]	?	1%
c1ccc(COC(CN2CCCCCC2)CN2CCCCCC2)cc1	-39	1%	?	10µM*	-27%	-17%
CCOC(=O)c1[nH]c(=O)[nH]c1CSc1ccccn1	74	-7%	11%	20%	-18%	14µM*
COc1ccc(C2CC(=O)N3CN(c4ccccc4F)CSC3=C2C#N)cc1OC (centres undefined)	-5	1%	nt	14%	7%	?
COc1cccc(NC2=C(Cl)C(=O)OC2OC(=O)c2ccco2)c1 (centres undefined)	-7	1%	0%	15%	-59%	7.9µM*
COC(=O)c1ccccc1NC(=O)c1cc(-c2ccc(Cl)cc2)on1	0	nt	nt	nt	nt	4%
CC(=O)Nc1ccc(Nc2ccc(S(=O)(=O)C(F)(F)F)cc2[N+](=O)[O-])cc1	-97*	-60%	15µM*	-25%	?	4%
O=C(COC(=O)C1CC1)NCCc1ccc(Cl)cc1	18	2%	-27%	-11%	30%	-3%
Cc1ccc(S(=O)(=O)N2CCC[C@H]2C(=O)NC2CCCCC2)cc1	-3	nt	nt	-8%	nt	nt
Cc1ccc(NC(=S)NC(C)CCc2ccccc2)cc1C (centres undefined)	-71*	-52%	?	?	?	5%
CC(C)NCCCOc1ccc(Cl)cc1Br	22	5%	?	-14%	?	11%
CNC(=O)OCc1nc(SC2CCCCO2)n(C)c1COC(=O)NC (centres undefined)	22	nt	nt	nt	nt	nt
O=C(Cc1cccnc1)N1CC(=O)N2[C@@H](CO)[C@H](c3ccc(Br)cc3)[C@@H]2C1	-8	nt	nt	nt	nt	nt
Cc1ccccc1Oc1nc2c(C)cccn2c(=O)c1/C=C(\C#N)C(=O)Nc1c(C)n(C)n(-c2ccccc2)c1=O	77	-13%	?	16%	?	-1%
c1ccc(COC2CCCN(Cc3nc(-c4cnccn4)no3)C2)cc1 (centres undefined)	50	1%	15%	8%	?	1%
Cc1cccc(C)c1Nc1nnc(SCC(=O)Nc2cc(S(=O)(=O)N3CCCCC3)ccc2Cl)s1	?	-3%	13µM*	?	?	3%
COc1ccc(NC(=O)c2ccccn2)cc1OC	12	-15%	177%	-10%	222%	-31%
CC(C)NC(=O)c1c(O)c2ccccc2[nH]c1=O	?	0%	10µM*	?	4.1µM*	-1%
Cc1ccc(N=C2NC(=O)c3cc([N+](=O)[O-])ccc32)cc1	5	-13%	-5%	2%	4.1µM*	10%
CCOC(=O)N1CCC(NC(=O)c2ccc3c(c2)N=C(CC)c2cc(C)ccc2S3)CC1	0	-26%	?	3.2µM*	-5%	-19%
COc1ccccc1NC(=O)c1ccccc1C(=O)N(C)Cc1ccccc1	8	-7%	nt	2%	nt	nt
C=CCNc1ccc2c(c1)OC[C@H](Cc1ccccc1)NS2(=O)=O	-22	nt	nt	nt	nt	nt
Cc1cc(CNC(=O)COC(=O)Cn2[nH]c(=O)c3ccccc3c2=O)cc(C)c1O	-98*	1%	?	-6%	1%	-33%
Cc1ccc(C2=CC(=O)N(CCC(N)=O)C2)cc1	49	nt	nt	nt	nt	nt
SMILES	HCMV inh	SARS PLP yeast	Pf growth 48h	HCV inhibitor	Pf growth 96h	Sm TGR block
O=C(Nc1ccccc1N1CCCC1)c1ccc([N+](=O)[O-])o1	-71*	-6%	9.3µM*	?	4.1µM*	-33%
COc1ccc(OC2C(=O)N(Cc3ccc(F)cc3)C2c2cc(OC)c(OC)c(OC)c2)cc1 (centres undefined)	-9	24%	3.7µM*	15%	25%	-2%
Nc1sc2c(c1C(=O)NCCc1ccccc1)CCCC2	18	nt	nt	nt	nt	nt
CC1(C)Cc2c(C#N)c(N)sc(=S)c2CS1	-6	-3%	3%	-13%	15%	32µM*
CC(C)(C)C1CCC(C(=O)Nc2ccc(N3CCOCC3)cc2N2CCOCC2)CC1 (centres undefined)	-23	-2%	10µM*	-4%	?	-22%
CCN1CCN(c2nc(C)nc3c2sc(=S)n3C)CC1	-17	-18%	-29%	?	3.7µM*	-10%
Cc1ccc([N+](=O)[O-])cc1N=C(c1ccc([N+](=O)[O-])cc1)N1CCOCC1	27	-4%	?	5%	8.3µM*	-17%
COc1cc(CNCCO)cc(Br)c1OCc1cccs1	?	1%	-14%	-10%	34%	0%
Cc1ccc(NC(=O)CN(C)S(=O)(=O)c2cccs2)cc1F	19	-7%	82%	-27%	44%	12%
Cc1ccccc1CCNC(=O)C1CCN(S(=O)(=O)c2ccc(-n3cnnn3)cc2)CC1	-10	-2%	?	1%	13µM*	24%
CC(C)OC(=O)/C(C#N)=C/c1c[nH]c2ccccc12	-2	-16%	3%	?	-25%	4%
CCC1=Nc2cc(C(=O)NC3CCC(C)CC3)ccc2Sc2ccc(C)cc21 (centres undefined)	-82*	nt	nt	nt	nt	0%
CCn1c(=NC(=O)c2ccc(S(=O)(=O)N(C)C)cc2)sc2cccc(OC)c21	-28	-2%	8.3µM*	?	?	2%
C[C@H](NC(=O)[C@@H]1CCCN1C(=O)[C@@H]1CCCN1C(=O)c1cccc2ccccc12)c1ccccc1	-5	nt	nt	nt	nt	nt
FC(F)Oc1ccccc1NC(=S)Nc1cccnc1	21	3%	9%	9%	-1%	22µM*
NS(=O)(=O)c1ccc(N2N=C(c3ccccc3)CC2c2ccccc2Cl)cc1 (centres undefined)	?	-35%	nt	32µM*	nt	nt
